Results from PubChem BioAssay (NCI).
Compounds without any hit were thinned out: in the full panel of roughly 79,000, 15% have a hit. Values without a mark were called inactive. Calls of active or inactive are those of the source. Cut-off read from the data, not from the text of the source: active = growth inhibition above about 70%; inactive = the rest.

Legend:
[1] = NCI Yeast Anticancer Drug Screen. Data for the rad50 strain (AID 155);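 note: 0% = growth of vehicle-only cultures of the same strain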; conditions: S. cerevisiae rad50 strain growth inhibition, active compounds read high
Outline: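 Yeast carrying a defined DNA repair defect were exposed to test compounds, and growth was compared with vehicle-treated controls to give percent inhibition.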

[2] = NCI Yeast Anticancer Drug Screen. Data for the mec2-1 strain (AID 157); conditions: S. cerevisiae mec2-1 strain, active compounds read high
Outline: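 Cells of the genetically defined mec2-1 yeast strain are incubated with test compound. Inhibition of growth is calculated against vehicle-treated controls.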

[3] = NCI Yeast Anticancer Drug Screen. Data for the sgs1 mgt1 strain (AID 161);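 note: 0% = growth of cultures given vehicle only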; conditions: S. cerevisiae sgs1 mgt1 strain, active compounds read high
Outline: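 Inhibition of yeast growth, normalised to vehicle-treated controls, is reported for a strain bearing genetic alterations in DNA damage repair.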

[4] = NCI Yeast Anticancer Drug Screen. Data for the cln2 rad14 strain (AID 165);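 note: 0% = growth equal to vehicle treated cultures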; conditions: S. cerevisiae cln2 rad14 strain, active compounds read high
Outline: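 The screen exposed genetically defined yeast (cln2 rad14) to test compounds and scored growth inhibition relative to vehicle-treated controls.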

[5] = NCI Yeast Anticancer Drug Screen. Data for the bub3 strain (AID 167); conditions: S. cerevisiae bub3 mutant strain, active compounds read high
Outline: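 Compounds were applied to a genetically altered yeast strain carrying a cell-cycle control defect. Growth inhibition was scored against vehicle-treated controls.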

[6] = NCI Yeast Anticancer Drug Screen. Data for the mlh1 rad18 strain (AID 175); conditions: S. cerevisiae mlh1 rad18 strain growth inhibition, active compounds read high
Outline: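 Compound-treated yeast growth, normalised to vehicle controls. Strain bears defined DNA repair mutations.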

[7] = at 5.0 µM (retest, dose inferred, filed as 0.5)
[8] = at 50.0 µM (retest, dose inferred, filed as 5.0)

Compound | growth inhibition [1, 7] | growth inhibition [1, 8] | growth inhibition ([1]; at 50.0 µM) | growth inhibition [2, 7] | growth inhibition [2, 8] | growth inhibition ([2]; at 50.0 µM) | growth inhibition [3, 7] | growth inhibition [3, 8] | growth inhibition ([3]; at 50.0 µM) | growth inhibition [4, 7] | growth inhibition [4, 8] | growth inhibition ([4]; at 50.0 µM) | growth inhibition [5, 7] | growth inhibition [5, 8] | growth inhibition ([5]; at 50.0 µM) | growth inhibition [6, 7] | growth inhibition [6, 8] | growth inhibition ([6]; at 50.0 µM)
CCC(CC)C(c1ccc(O)cc1)c1ccc(O)cc1 | 92% (active) | 99% (active) | 99.5% (active) | 83% (active) | 100% (active) | 99.5% (active) | 88% (active) | 77% (active) | 99.6% (active) | 97% (active) | 100% (active) | 99.2% (active) | 75% (active) | 98% (active) | 99.7% (active) | 95% (active) | 100% (active) | 99.5% (active)
Cc1[nH]c2ccccc2c1SCc1ccccc1 | -5% | 99% (active) | 99.2% (active) | 2% | 100% (active) | 99.7% (active) | 0% | 100% (active) | 99.5% (active) | -2% | 99% (active) | 99.3% (active) | -6% | 99% (active) | 99.5% (active) | -7% | 98% (active) | 99.3% (active)
Cc1ccc(S(=O)(=O)NNc2nc(N(C)C)nc(N(C)C)n2)cc1 | 1% | 7% | 9.15% | 7% | 14% | 5.4% | 3% | 13% | 5.5% | 4% | 4% | 52.2% | -1% | 4% | 4.4% | 2% | 8% | 3.85%
Nc1ncc(C(=O)c2ccccc2)cc1[N+](=O)[O-] | -142% | -110% | -5.7% | -44% | -37% | 21.8% | -61% | -45% | -5.95% | -56% | -22% | 38.9% | -76% | -58% | -2.9% | -138% | -87% | -0.8%
CC1CCN(CC(=O)N2c3ccccc3Sc3cc4ccccc4cc32)CC1 | 4% | 15% | 10.2% | 4% | -20% | 13.6% | -15% | 12% | -14.6% | -37% | -4% | 23.8% | -4% | 7% | -3.9% | -4% | 8% | -2.5%
CCOC(=O)c1c(Cl)nc2ccccc2c1N=[N+]=[N-] | -10% | 77% (active) | 79.3% (active) | 14% | 95% (active) | 82.5% (active) | -13% | 93% (active) | 88.7% (active) | 20% | 86% (active) | 58% | -21% | 81% (active) | 86.8% (active) | 2% | 95% (active) | 89.5% (active)
CCOC(=O)N1CCN(CCCCCCOc2ccc(C(C)(C)C)cc2)CC1 | 3% | 82% (active) | 93.5% (active) | 28% | 87% (active) | 96% (active) | 31% | 97% (active) | 98.1% (active) | 12% | 61% | 94.5% (active) | 7% | 76% (active) | 96.7% (active) | 38% | 97% (active) | 98.6% (active)
C/C=C1\CC(C)(CC)C(C#N)(C#N)C(N)=C1C#N (configuration not stated) | 0% | -9% | -5.9% | -3% | 0% | 10.5% | 2% | -4% | -4.35% | -9% | -3% | 3.35% | -3% | -2% | 50.9% | 0% | -9% | -28.7%
CC(=O)SC(C[N+](=O)[O-])c1ccc2c(c1)OCO2 (configuration not stated) | 55% | 91% (active) | 91% (active) | 69% | 100% (active) | 93% (active) | 53% | 99% (active) | 93.5% (active) | 44% | 57% | 91.3% (active) | 63% | 96% (active) | 92.5% (active) | 59% | 97% (active) | 90.3% (active)
